Laboratory results from the supplement of paper PMC8728848.
About 410 targets per protein were measured; listed, in parts, are those with the strongest signals and a random draw of the rest.

Assays:
Assay in all cases: glycan array binding signal (z-score within array); higher = stronger binding
Conditions in all cases: glycan notation: IUPAC condensed, linker removed
Fuc(a1-2)Gal(b1-4)Glc6S = target: Fuc(a1-2)Gal(b1-4)Glc6S
Method in brief: (§1)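 Arrays were curated from the Consortium for Functional Glycomics database, 3228 in total, and kept only where the protein sequence was available. Binding is expressed as a within-array Z-score. This score was averaged across arrays of the same protein sequence at different concentrations or buffers and across linkers, and negative values can be read as non-binding.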

[1] = target: Fuc(a1-2)[Gal(a1-3)]Gal(b1-4)Glc
Method in brief: as §1

[2] = target: Fuc(a1-2)[Gal(a1-3)]Gal(b1-4)GlcNAc(b1-2)Man(a1-3)[Fuc(a1-2)[Gal(a1-3)]Gal(b1-4)GlcNAc(b1-2)Man(a1-6)]Man(b1-4)GlcNAc(b1-4)GlcNAc
Method in brief: as §1

[3] = target: Fuc(a1-2)[GalNAc(a1-3)]Gal
Method in brief: as §1

[4] = target: Fuc(a1-2)[GalNAc(a1-3)]Gal(b1-4)Glc
Method in brief: as §1

[5] = target: Fuc(a1-2)[GalNAc(a1-3)]Gal(b1-4)GlcNAc(b1-2)Man(a1-3)[Fuc(a1-2)[GalNAc(a1-3)]Gal(b1-4)GlcNAc(b1-2)Man(a1-6)]Man(b1-4)GlcNAc(b1-4)GlcNAc
Method in brief: as §1

[6] = target: Fuc(a1-2)[GalNAc(a1-3)]Gal(b1-4)GlcNAc(b1-3)Gal(b1-4)GlcNAc
Method in brief: as §1

[7] = target: Fuc(a1-2)[GalNAc(a1-3)]Gal(b1-4)GlcNAc(b1-3)Gal(b1-4)GlcNAc(b1-3)Gal(b1-4)GlcNAc
Method in brief: as §1

[8] = target: Fuc(a1-3)[Gal(b1-4)]GlcNAc
Method in brief: as §1

[9] = target: Fuc(a1-3)[GalNAc(b1-4)]GlcNAc
Method in brief: as §1

[10] = target: Gal(b1-3)GalNAc(a1-3)[Fuc(a1-2)]Gal(b1-4)Glc
Method in brief: as §1

[11] = target: Gal(b1-3)GalNAc(a1-3)[Fuc(a1-2)]Gal(b1-4)GlcNAc
Method in brief: as §1

[12] = target: Gal(b1-3)GlcNAc(a1-6)Gal(b1-4)GlcNAc
Method in brief: as §1

[13] = target: Gal(b1-3)GlcNAc(b1-3)Gal(b1-4)GlcNAc(b1-6)[Gal(b1-3)GlcNAc(b1-3)]Gal(b1-4)Glc
Method in brief: as §1

[14] = target: Gal(b1-4)GalNAc(a1-3)[Fuc(a1-2)]Gal(b1-4)GlcNAc
Method in brief: as §1

[15] = target: Gal(b1-4)GlcNAc(b1-2)Man(a1-3)[GlcNAc(b1-2)Man(a1-6)]Man(b1-4)GlcNAc(b1-4)GlcNAc
Method in brief: as §1

[16] = target: Gal(b1-4)GlcNAc(b1-2)Man(a1-6)Man(b1-4)GlcNAc(b1-4)GlcNAc
Method in brief: as §1

Gal4S(b1-4)GlcNAc = target: Gal4S(b1-4)GlcNAc
Method in brief: as §1

Gal6S(b1-3)GlcNAc = target: Gal6S(b1-3)GlcNAc
Method in brief: as §1

GlcA(b1-3)GlcNAc = target: GlcA(b1-3)GlcNAc
Method in brief: as §1

[17] = target: GlcNAc(a1-4)Gal(b1-4)GlcNAc(b1-3)Gal(b1-4)Glc
Method in brief: as §1

[18] = target: GlcNAc(b1-2)Man(a1-3)[GlcNAc(b1-4)][GlcNAc(b1-2)Man(a1-6)]Man(b1-4)GlcNAc(b1-4)GlcNAc
Method in brief: as §1

[19] = target: GlcNAc(b1-2)[GlcNAc(b1-6)]Man(a1-6)[GlcNAc(b1-2)Man(a1-3)]Man(b1-4)GlcNAc(b1-4)GlcNAc
Method in brief: as §1

[20] = target: GlcNAc(b1-2)[GlcNAc(b1-6)]Man(a1-6)[GlcNAc(b1-2)Man(a1-3)][GlcNAc(b1-4)]Man(b1-4)GlcNAc(b1-4)GlcNAc
Method in brief: as §1

[21] = target: GlcNAc(b1-4)[GlcNAc(b1-6)]GalNAc
Method in brief: as §1

Man(a1-2)Man(a1-3)Man = target: Man(a1-2)Man(a1-3)Man
Method in brief: as §1

Man(a1-6)Man = target: Man(a1-6)Man
Method in brief: as §1

Neu5Ac(a2-3)Gal = target: Neu5Ac(a2-3)Gal
Method in brief: as §1

[22] = target: Neu5Ac(a2-3)Gal(b1-3)GalNAc
Method in brief: as §1

[23] = target: Neu5Ac(a2-3)Gal(b1-3)[Neu5Ac(a2-3)Gal(b1-4)]GlcNAc
Method in brief: as §1

[24] = target: Neu5Ac(a2-3)Gal(b1-4)GlcNAc(b1-3)Gal(b1-4)GlcNAc(b1-3)Gal(b1-4)GlcNAc
Method in brief: as §1

[25] = target: Neu5Ac(a2-3)Gal6S(b1-4)GlcNAc
Method in brief: as §1

[26] = target: Neu5Ac(a2-6)Gal(b1-3)GlcNAc(b1-3)[Gal(b1-4)GlcNAc(b1-6)]Gal(b1-4)Glc
Method in brief: as §1

[27] = target: Neu5Ac(a2-6)Gal(b1-4)GlcNAc(b1-2)Man(a1-3)Man(b1-4)GlcNAc(b1-4)GlcNAc
Method in brief: as §1

[28] = target: Neu5Ac(a2-6)Gal(b1-4)GlcNAc(b1-3)Gal(b1-4)GlcNAc
Method in brief: as §1

B1: Gal 4 (Canis lupus) (protein)
chain: MAYVPAPGYQPTYNPTLPYNKPIPGGLSVGMSVYIQGITSEHMRRFCVNFVAGAHPGSDIAFHFNPRFDGWDKVVFNSHLGGKWGSEEKKRSMPFRKGTHFELVFMVLAEHYKVVVNGNPFYEFGHRLPLQLVTHLQVEGDVELQSINFIGGTQPLGQGPGHTQQQPSSLPTMEGPPVFNPPVPFRKRLQGGLTVRRTVIIKGFVPFTSKSFVINFMVESSGDLALHINPRLTEGLVVRNSCLNGSWGSEDRKLSYNPFIPGQFFDLSIRCGMDRFKVYANGQHLFDFSHRLLALQNVDMLEINGDVTLSYIQV
glycan array binding signal (z-score) (Fuc(a1-2)Gal(b1-4)Glc6S): 0.071 | glycan array binding signal (z-score) [1]: 8.77 | glycan array binding signal (z-score) [2]: 2.77 | glycan array binding signal (z-score) [3]: -0.155 | glycan array binding signal (z-score) [4]: 5.95 | glycan array binding signal (z-score) [5]: 3.76 | glycan array binding signal (z-score) [6]: 7.32 | glycan array binding signal (z-score) [7]: 0.359 | glycan array binding signal (z-score) [8]: -0.151 | glycan array binding signal (z-score) [9]: -0.147 | glycan array binding signal (z-score) [10]: 11.1 | glycan array binding signal (z-score) [11]: 2.63 | glycan array binding signal (z-score) [12]: -0.137 | glycan array binding signal (z-score) [13]: -0.146 | glycan array binding signal (z-score) [14]: 3.3 | glycan array binding signal (z-score) [15]: -0.154 | glycan array binding signal (z-score) [16]: -0.156 | glycan array binding signal (z-score) (Gal4S(b1-4)GlcNAc): -0.144 | glycan array binding signal (z-score) (Gal6S(b1-3)GlcNAc): -0.135 | glycan array binding signal (z-score) (GlcA(b1-3)GlcNAc): 0.144 | glycan array binding signal (z-score) [17]: -0.147 | glycan array binding signal (z-score) [18]: -0.148 | glycan array binding signal (z-score) [19]: -0.148 | glycan array binding signal (z-score) [20]: -0.148 | glycan array binding signal (z-score) [21]: -0.147 | glycan array binding signal (z-score) (Man(a1-2)Man(a1-3)Man): -0.142 | glycan array binding signal (z-score) (Man(a1-6)Man): -0.148 | glycan array binding signal (z-score) (Neu5Ac(a2-3)Gal): -0.152 | glycan array binding signal (z-score) [22]: -0.145 | glycan array binding signal (z-score) [23]: -0.156 | glycan array binding signal (z-score) [24]: -0.153 | glycan array binding signal (z-score) [25]: -0.16 | glycan array binding signal (z-score) [26]: -0.151 | glycan array binding signal (z-score) [27]: -0.151 | glycan array binding signal (z-score) [28]: -0.151
